Results on 118 compounds are retold here after PubChem BioAssay AID493240 (Broad Institute, 2011).

Out of some 1,300 compounds screened, about 270 (21%) were called active. The rule behind the calls is not given here. These entries were drawn from the full list. Results with a measured potency or affinity are listed apart.

This assay can be described thus: SK-MEL-5 parental cell viability loss, dose response, orthogonal assay for MITF inhibitor project, CellTiter-Glo, cherry-picked, set 3 (AID 493240). The following applies: SK-MEL-5 viability, ATP luminescence (CellTiter-Glo), 24 h; series mostly up to 35 µM; activity change, negative = viability loss: at the top concentration. Background: In ATP-based viability assays light output follows the ATP content of the culture.
Take `Cc1c(C#N)c(NC(=O)CCl)n(Cc2cccs2)c1C`: the “activity change, negative = viability loss” value is -21.3% (inactive). Under `O=C(/C=C/c1ccc2c(c1)OCO2)N1CCCCC1` stands -8.83% (inactive); under `Cc1ccccc1NCc1nc2ccccc2n1C`, -26.3% (inactive); under `O=C(NC(=S)NCc1ccccc1)c1ccccc1`, -7.22% (inactive). Next, `Cc1ccc(C(=O)N/C(=C\c2ccc(-c3ccccc3[N+](=O)[O-])o2)C(=O)NCCN(C)C)cc1`: -11% (inactive). Next, `O=C(NCC1CCCO1)c1cc(-c2ccc(Cl)cc2Cl)on1` (stereo not drawn): -0.7% (inactive); `CCOc1ccc2cc(C#N)c(SCC(=O)OC)nc2c1`: -0.011% (inactive). As to `Cc1ccc2nc(-c3ccncc3)[nH]c2c1`, the “activity change, negative = viability loss” value is -7.63% (inactive). As for `Cn1nnnc1Sc1ncnc2scc(-c3cccc(F)c3)c12`, the “activity change, negative = viability loss” value is -1.07% (inactive). Under `CN(C)c1ccc(-n2cccc2/C=C/[N+](=O)[O-])cc1` stands -40.2% (inactive); under `Cc1ccc(/C=c2/sc3n(c2=O)CCCN=3)o1`, -1.78% (inactive); under `Cc1ccc(C(=O)NC2=NCCS2)cc1Cl`, -9.15% (inactive). Turning to `Nc1nnc(/C=C/c2ccccc2Cl)s1`, the “activity change, negative = viability loss” value was 3.2% (inactive). Next, `CCOC(=O)N1CCC(NC(=O)C2CCCN(Cc3nc(-c4cccc(C)c4)oc3C)C2)CC1` (stereo not drawn): -18.6% (inactive). Under `CC1CCN(Cc2nc(-c3ccc(Cl)cc3)no2)CC1` stands -6.13% (inactive); under `COc1cc(CN2CCC(C(=O)NCCC(C)C)CC2)ccc1OCc1ccccc1`, -4.88% (inactive); under `CC(C)c1ccc(C(=O)Nc2cccnc2)cc1`, 3.56% (inactive). Under `Cc1cccc(NC(=O)c2cnn(-c3ccccc3)c2C)c1C` stands -9.37% (inactive); under `CCOc1ccccc1NC(=O)C1C2CCC(O2)C1C(=O)O` (stereo not drawn), 11.8% (inactive). Regarding `N#Cc1c(NC(=O)CSc2ncn[nH]2)sc2c1CCCCC2`, the “activity change, negative = viability loss” value is -22.5% (inactive).

Regarding `COC(=O)c1ccc(COc2ccc(C)cc2[N+](=O)[O-])o1`, the “activity change, negative = viability loss” value is -9.13% (inactive). With `O=C(Nc1ccccc1N1CCOCC1)c1ccc([N+](=O)[O-])s1`, the “activity change, negative = viability loss” value is -22.3% (inactive). Under `O=C(Nc1ccc(N2CCOCC2)cc1)c1cnsn1` stands -19.4% (inactive); under `CCCOc1ccc(C(=O)Nc2ccc3c(c2)OCCO3)cc1`, -8.17% (inactive); under `Cc1ccc(NC(=O)c2ccc([N+](=O)[O-])o2)cc1S(=O)(=O)N1CCOCC1`, -28.5% (inactive). Next, `Cc1ccc(NC(=O)c2cc(N3C(=O)C=CC3=O)ccc2N2CCOCC2)cc1Cl`: -17.8% (inactive); `CCOC(=O)c1ccc(NC(=O)c2ccnn2C)cc1`: -12.7% (inactive); `CCOC(=O)c1ccc(NC(=O)CC2SCCNC2=O)cc1` (stereo not drawn): -5.27% (inactive). For the compound `Cc1ccc(NC(=O)c2ccc(OCC3CCCO3)cc2)c(C)c1` (stereo not drawn), the “activity change, negative = viability loss” value was 1.58% (inactive). Next, `C=CCC(Nc1ccccc1)C12C=CC(O1)C(C(=O)OC)=C2C(=O)OC` (stereo not drawn): -37.9% (inactive); `Cc1ccc(N2C(=O)c3ccc(N)cc3C2=O)cc1C`: -0.496% (inactive); `S=c1[nH]nc(-c2ccco2)n1/N=C/C(Cl)=C/c1ccccc1`: -1.61% (inactive). Turning to `CCCCC1C(=O)N(c2ccccc2)N(c2ccc(O)cc2)C1=O` (stereo not drawn), the “activity change, negative = viability loss” value was -9.02% (inactive).

For `CCOC(=O)CSc1nc2cc(OCC)ccc2cc1C#N`, the “activity change, negative = viability loss” value is 6.5% (inactive). Next, `Brc1ccc(-c2cn3cccnc3n2)cc1`: 4.33% (inactive); `O=C(NCc1ccco1)c1nc2c(nnn2Cc2ccccc2Cl)c(=O)[nH]1`: 9.37% (inactive). Next, `CC(NC(=O)c1ccc([N+](=O)[O-])o1)C12CC3CC(CC(C3)C1)C2` (stereo not drawn): -27.9% (inactive); `C=C1C(=O)O[C@@H]2[C@H]1[C@@H](OC(=O)/C(C)=C/C)C/C(C)=C\C(=O)/C=C(\C)[C@@H]2O`: -35.8% (inactive); `CCN(CCO)c1ccc(N=Nc2cc(C)[nH]n2)cc1`: -2.53% (inactive). Next, `CN(C)c1ccc(/C=C2\SC(=O)N(CCc3nnc(N)s3)C2=O)cc1`: -5.85% (inactive); `COc1ccc(-c2nc(-c3ccccc3OC)no2)cc1OC`: 4.84% (inactive). With `Cc1ccc(NC(=O)Cn2ncc(Cl)c(Cl)c2=O)cc1S(=O)(=O)N1CCCCC1`, the “activity change, negative = viability loss” value was -28.8% (inactive).

In the case of `O=C1CN(C(=O)Cn2ncc(Cl)c(Cl)c2=O)c2ccccc2N1`, the “activity change, negative = viability loss” value was -29.3% (inactive).

Turning to `CC(C)(C)C(=O)Cn1ncc(Cl)c(Cl)c1=O`, the “activity change, negative = viability loss” value was -12.3% (inactive).

Turning to `O=C(Cn1ncc(Cl)c(Cl)c1=O)N1CCN(Cc2ccccc2)CC1`, the “activity change, negative = viability loss” value was -27.6% (inactive). For the compound `O=C(Cn1ncc(Cl)c(Cl)c1=O)NCC1CCCCC1`, the “activity change, negative = viability loss” value is -26.5% (inactive).

On to `Cc1cc(Br)ccc1NC(=O)CNC(=O)Cn1ncc(Cl)c(Cl)c1=O`, for which the “activity change, negative = viability loss” value was -30.1% (inactive). Next, `Cc1ccc(CC(=O)Nc2ccc(Cl)cn2)cc1`: 3.24% (inactive); `C1CCC(C(CC2CCCCN2)C2CCCCC2)CC1` (stereo not drawn): -96.3% (inactive); `OCc1ccc(N=Nc2ccccc2)cc1`: -1.94% (inactive). Under `COc1cc(-c2nnc(-c3ccco3)o2)ccc1OCc1ccccc1` stands -2.21% (inactive); under `Cc1ccc2nc(C)cc(Nc3ccc([N+](=O)[O-])cc3)c2c1`, -39.3% (inactive). Under `CCOc1cccc(C(=O)NC2=NCCS2)c1` stands 3.16% (inactive).

Consider `COc1ccc(C)cc1Nc1nc(N)c2cc(OC)c(OC)cc2n1`, for which the “activity change, negative = viability loss” value was -22.4% (inactive). Next, `O=C(O)c1cc(N/N=C/C(Cl)=C/c2ccccc2)ccc1Cl`: -4.24% (inactive); `Cc1ccc(C(=O)Nc2nc3ccc(Cl)cc3s2)o1`: 5.37% (inactive); `Cc1ccc(-c2n[nH]c(=O)c3ccccc23)cc1S(=O)(=O)NCC1CCCO1` (stereo not drawn): -4.56% (inactive). Next, `O=C(Nc1ccc2nn(-c3ccccc3)nc2c1)c1ccco1`: -6.18% (inactive); `CCOc1ccc(-c2nnc(-c3cccs3)o2)cc1OCC`: 9.05% (inactive); `Cn1cc(C(=O)N/N=C/c2c(O)ccc3ccccc23)ccc1=O`: -13.1% (inactive). Under `C/C(=N/Nc1nc(C)c(C)s1)c1cccc([N+](=O)[O-])c1` stands -16.5% (inactive); under `O=[N+]([O-])c1cc(Cl)cc(/C=N\Nc2ccccn2)c1O`, -39.1% (inactive).

Take `CCCOc1ccc(-c2c(=O)n(O)c3ccccc3[n+]2[O-])cc1`: the “activity change, negative = viability loss” value was -16.6% (inactive). Under `Cc1ccc2oc(=O)n(CCCOc3ccccc3)c2c1` stands -2.76% (inactive); under `CCOc1ccc(-c2noc(CCC(=O)O)n2)cc1`, -7.35% (inactive); under `COc1cccc(C(=O)N/N=C(/c2ccccc2)c2ccccn2)c1`, -25.7% (inactive). Under `CC(=O)Nc1ccc(NC(=O)c2nc(S(=O)(=O)Cc3ccccc3)ncc2Cl)cc1` stands -18.8% (inactive).

With `CS(=O)(=O)c1ncc(Cl)c(C(=O)Nc2ccc(N3CCOCC3)cc2)n1`, the “activity change, negative = viability loss” value was -31.5% (inactive). Next, `O=C(Nc1ccc(F)cc1)c1nc(S(=O)(=O)Cc2ccccc2)ncc1Cl`: -46.5% (inactive). Next, `O=C(Nc1ccc2ncccc2c1)c1ccccc1Br`: -4.02% (inactive). Under `COc1ccc(/C=N/N=C2/SCC(=O)N2Cc2ccccc2)cc1` stands -11.2% (inactive).

Take `Cc1ccc(C)c(S(=O)(=O)N2CCN(Cc3ccc(O)c4ncccc34)CC2)c1`: the “activity change, negative = viability loss” value was -33.8% (inactive). Under `CC1CCCC(NC(=O)NC(=O)CCl)C1C` (stereo not drawn) stands -4.56% (inactive); under `Cc1ccc(-c2cn3cc(C)ccc3n2)cc1`, -17.5% (inactive).

With `O=C(O)c1cccc(NC(=S)N/N=C/c2ccccn2)c1`, the “activity change, negative = viability loss” value was -4.83% (inactive). Under `CC1=NOC(=O)/C1=C\c1ccc(-c2cccc(Cl)c2)o1` stands -12.6% (inactive); under `CC(C)[C@H](NC(=O)OC(C)(C)C)c1nnc(S(=O)(=O)Cc2c(F)cccc2Cl)o1`, -44.2% (inactive); under `C/C(=N\NC(=O)C1COc2ccccc2O1)c1ccccn1` (stereo not drawn), -29.1% (inactive).

Turning to `Cc1cc(C)c2c(N)c(C(=O)Nc3ncc(C)s3)sc2n1`, the “activity change, negative = viability loss” value was -29.7% (inactive). Next, `CC(OC(=O)c1ccc([N+](=O)[O-])s1)C(=O)NC1CCCCC1C` (stereo not drawn): 1.2% (inactive); `Clc1c(-c2ccccc2)nc2ccccn12`: -2.85% (inactive). Next, `Cn1nnnc1Sc1ncnc2scc(-c3ccc[nH]3)c12`: -22.3% (inactive). Next, `C=C1CCC[C@]2(C)C[C@H]3OC(=O)C(CN4CCCCC4CO)[C@H]3CC12` (stereo partly drawn): 20.2% (inactive). On to `COc1cc(/C=N/NS(=O)(=O)c2ccc(C)cc2)ccc1OCc1cccc(C(=O)O)c1`, for which the “activity change, negative = viability loss” value is 6.32% (inactive). As to `CCOc1cc(/C=C2/NC(=S)NC2=O)ccc1OCc1ccc([N+](=O)[O-])cc1`, the “activity change, negative = viability loss” value is -31.2% (inactive).

On to `COc1cc(/C=N/NS(=O)(=O)c2ccc3ccccc3c2)ccc1OCc1ccc(C(=O)O)cc1`, for which the “activity change, negative = viability loss” value was 0.683% (inactive). Next, `CCOc1cc(/C=N/Nc2cccc(C(=O)O)c2)ccc1OC(=O)c1ccccc1`: -4.54% (inactive); `O=C(Cn1nnc(-c2ccccc2Cl)n1)N1CCCCC1`: 7.72% (inactive); `CC(C)OC(=O)CSc1nc2cc3c(cc2cc1C#N)OCO3`: -2.87% (inactive).

In the case of `CCOc1ccc(OCc2ccc(C(=O)N/N=C(\C)c3ccccn3)cc2)cc1`, the “activity change, negative = viability loss” value is -41.8% (inactive).

For `C/C(=N\NC(=O)Cc1ccc(Cl)cc1)c1ccccn1`, the “activity change, negative = viability loss” value was -31.1% (inactive). Under `O=C(Nc1nc2ccccc2s1)Nc1ccc(F)cc1F` stands 3.41% (inactive); under `O=C(N/N=C/c1ccccc1)c1ccco1`, -4.03% (inactive); under `O=C(Nc1ccccc1)O/N=C/c1ccc(F)cc1`, -11.8% (inactive). Next, `CCC(=O)OCCNc1cc(Sc2nc3ccccc3[nH]2)c2nonc2c1[N+](=O)[O-]`: -31.7% (inactive); `Cc1cc(C)nc(S/C=C/C(=O)c2ccccc2F)n1`: -22.5% (inactive). Next, `CC(=O)N/C(N)=N/c1nc2cc(C)ccc2o1`: -5.21% (inactive); `COc1ccccc1N1CCN(/N=C/c2ccc([N+](=O)[O-])cc2)CC1`: 5.48% (inactive).

Regarding `CN(c1ccc(O)cc1)c1nc(O)c(C2=c3ccccc3=NC2=O)s1`, the “activity change, negative = viability loss” value is 2.68% (inactive). Next, `CCOC(=O)C1CCCN(C(=O)C2CCN(S(=O)(=O)CC)CC2)C1` (stereo not drawn): 4.63% (inactive). Under `Nc1ccc(-c2nc3ccc(C(=O)O)cc3s2)cc1` stands -9.29% (inactive). Under `Cn1c(COc2ccccc2)nc2ccccc21` stands -6.39% (inactive); under `COCc1nc(-c2ccc(-c3ccccc3)nc2OC)no1`, -1.92% (inactive); under `Brc1cccc(/C=N/Nc2nn[nH]n2)c1`, 4.62% (inactive). Consider `CC(C)=CCc1c(O)ccc2c1OC(c1ccc(O)c(O)c1)CC2=O` (stereo not drawn), for which the “activity change, negative = viability loss” value was -7.03% (inactive). Next, `O=C(Nc1cc2c(cc1Cl)OCCO2)c1ccco1`: 6.8% (inactive). Under `CCOc1ccc(-n2c(C)cc(C(=O)CCl)c2C)cc1` stands -41.3% (inactive); under `COc1ccc(-n2c(C)cc(C(=O)CCl)c2C)cc1`, -44.3% (inactive); under `CCN(CC)CC(=O)Nc1scc2c1c(=O)oc1ccccc12`, 9.99% (inactive). For `CCN(Cc1ccc(OC)c(F)c1)C(=O)CCl`, the “activity change, negative = viability loss” value is -6.7% (inactive).

`COc1ccccc1N(C(=O)CCl)c1cn(C(C)=O)c2ccccc12`: the “activity change, negative = viability loss” value is -32.2% (inactive).

As to `O=C(c1ccc(F)cc1)C(CN1CCOCC1)c1ccccc1` (stereo not drawn), the “activity change, negative = viability loss” value is -14.1% (inactive). Next, `Cn1nnnc1Sc1ncnc2scc(-c3ccsc3)c12`: -1.66% (inactive); `Cn1nnnc1Sc1ncnc2scc(-c3ccc(F)cc3)c12`: -16.3% (inactive); `O=C(NC1=NCCS1)c1ccc(Cl)c(Cl)c1`: -7.94% (inactive). On to `O=C(Nc1ccc2nc(-c3ccccc3)[nH]c2c1)c1ccco1`, for which the “activity change, negative = viability loss” value was -12% (inactive).

Regarding `COc1ccc(C(=O)/C=C/Nc2ccccn2)cc1`, the “activity change, negative = viability loss” value is -36.9% (inactive). Under `O=C(/C=C\Nc1ccc2c(c1)OCO2)c1ccccn1` stands -44.2% (inactive).
